# Data: paper PMC7862700, “An all-to-all approach to the identification of sequence-specific readers for epigenetic DNA modifications on cytosine”
# Tests used:
# Assay in all cases: DAPPL (digital affinity profiling via proximity ligation, sequencing); 10 mM Tris-HCl pH 7.5, 50 mM NaCl, 1 mM DTT, 4% glycerol, room temperature, 30 min; GST-TFs on glutathione beads, 16-mer random dsDNA library, 0.1% formaldehyde crosslink after washing; high values mean tight binding
# FEV = molecular target: T1, FEV (Homo sapiens, UniProt Q99581 1-238); conditions: protein: recombinant; tags: N-terminal GST; dsDNA, one strand shown
# T1 sequence: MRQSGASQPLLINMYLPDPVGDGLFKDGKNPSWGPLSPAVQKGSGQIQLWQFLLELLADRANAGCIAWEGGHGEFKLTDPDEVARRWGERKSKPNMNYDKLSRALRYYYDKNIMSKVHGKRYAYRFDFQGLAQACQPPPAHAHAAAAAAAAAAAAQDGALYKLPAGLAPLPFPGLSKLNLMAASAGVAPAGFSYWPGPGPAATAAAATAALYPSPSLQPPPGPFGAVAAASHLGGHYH
# Method in brief: (§1)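 Yeast served to express human transcription factors as GST fusions, which were then captured on glutathione beads and labelled with DNA barcodes. Pooled with a tag-only sample, they were incubated with 200 nmole of a 16-mer random double-stranded DNA library for 30 min at room temperature in Tris/NaCl/DTT/glycerol buffer, washed, crosslinked with 0.1% formaldehyde, ligated by proximity, amplified by PCR and sequenced. Dividing each hexamer's read frequency for a factor by its frequency for the tag-only sample gives the binding signal.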
# ETV5 = ETV5 (Homo sapiens, UniProt P41161 1-510); conditions: protein: recombinant; tags: N-terminal GST; dsDNA, one strand shown
# Chain of ETV5 (P41161 whole entry): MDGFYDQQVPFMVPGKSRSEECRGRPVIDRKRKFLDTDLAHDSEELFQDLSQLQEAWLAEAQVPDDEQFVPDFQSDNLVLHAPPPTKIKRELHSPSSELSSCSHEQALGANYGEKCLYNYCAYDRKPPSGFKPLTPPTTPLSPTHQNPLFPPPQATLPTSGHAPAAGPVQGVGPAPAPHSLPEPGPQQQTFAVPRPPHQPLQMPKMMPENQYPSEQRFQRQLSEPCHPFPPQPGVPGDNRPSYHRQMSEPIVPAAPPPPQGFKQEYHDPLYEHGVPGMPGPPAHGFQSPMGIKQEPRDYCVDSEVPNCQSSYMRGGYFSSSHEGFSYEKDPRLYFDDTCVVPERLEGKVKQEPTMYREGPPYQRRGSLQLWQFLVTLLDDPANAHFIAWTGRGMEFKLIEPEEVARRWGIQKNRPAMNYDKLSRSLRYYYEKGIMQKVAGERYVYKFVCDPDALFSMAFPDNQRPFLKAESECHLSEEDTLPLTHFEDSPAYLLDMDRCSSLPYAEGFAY
# Method in brief: as §1
# HSF1 = HSF1 (Homo sapiens, UniProt Q00613 1-529); conditions: protein: recombinant; tags: N-terminal GST; chain copies: 3; dsDNA, one strand shown
# Chain of HSF1 (Q00613 whole entry): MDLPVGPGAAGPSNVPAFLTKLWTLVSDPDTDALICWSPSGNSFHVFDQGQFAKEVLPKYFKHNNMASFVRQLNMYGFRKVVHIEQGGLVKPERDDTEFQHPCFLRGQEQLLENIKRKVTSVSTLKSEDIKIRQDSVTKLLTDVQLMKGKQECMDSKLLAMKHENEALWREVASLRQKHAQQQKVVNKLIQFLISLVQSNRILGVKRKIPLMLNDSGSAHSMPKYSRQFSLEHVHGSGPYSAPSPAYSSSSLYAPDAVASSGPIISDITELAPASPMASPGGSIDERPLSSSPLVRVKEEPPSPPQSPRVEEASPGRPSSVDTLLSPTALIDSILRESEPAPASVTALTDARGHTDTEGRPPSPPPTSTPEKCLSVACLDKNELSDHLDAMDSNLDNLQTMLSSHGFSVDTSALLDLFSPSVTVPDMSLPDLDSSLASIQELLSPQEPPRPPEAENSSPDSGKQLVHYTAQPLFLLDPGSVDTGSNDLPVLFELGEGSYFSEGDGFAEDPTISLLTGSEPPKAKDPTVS
# Method in brief: as §1
# SPIC = molecular target: T2, SPIC (Homo sapiens, UniProt Q8N5J4 1-248); conditions: protein: recombinant; tags: N-terminal GST; dsDNA, one strand shown
# T2 sequence: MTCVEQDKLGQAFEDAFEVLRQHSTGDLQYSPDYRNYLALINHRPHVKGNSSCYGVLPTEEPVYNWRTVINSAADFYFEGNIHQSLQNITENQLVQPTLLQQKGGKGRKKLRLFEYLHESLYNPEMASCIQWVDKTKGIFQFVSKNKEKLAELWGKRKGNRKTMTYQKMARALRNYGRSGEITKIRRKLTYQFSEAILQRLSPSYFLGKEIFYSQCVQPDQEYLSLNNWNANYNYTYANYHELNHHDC
# Method in brief: as §1
# ELF4 = ELF4 (Homo sapiens, UniProt Q99607 1-663); conditions: protein: recombinant; tags: N-terminal GST; dsDNA, one strand shown
# Chain of ELF4 (Q99607 whole entry): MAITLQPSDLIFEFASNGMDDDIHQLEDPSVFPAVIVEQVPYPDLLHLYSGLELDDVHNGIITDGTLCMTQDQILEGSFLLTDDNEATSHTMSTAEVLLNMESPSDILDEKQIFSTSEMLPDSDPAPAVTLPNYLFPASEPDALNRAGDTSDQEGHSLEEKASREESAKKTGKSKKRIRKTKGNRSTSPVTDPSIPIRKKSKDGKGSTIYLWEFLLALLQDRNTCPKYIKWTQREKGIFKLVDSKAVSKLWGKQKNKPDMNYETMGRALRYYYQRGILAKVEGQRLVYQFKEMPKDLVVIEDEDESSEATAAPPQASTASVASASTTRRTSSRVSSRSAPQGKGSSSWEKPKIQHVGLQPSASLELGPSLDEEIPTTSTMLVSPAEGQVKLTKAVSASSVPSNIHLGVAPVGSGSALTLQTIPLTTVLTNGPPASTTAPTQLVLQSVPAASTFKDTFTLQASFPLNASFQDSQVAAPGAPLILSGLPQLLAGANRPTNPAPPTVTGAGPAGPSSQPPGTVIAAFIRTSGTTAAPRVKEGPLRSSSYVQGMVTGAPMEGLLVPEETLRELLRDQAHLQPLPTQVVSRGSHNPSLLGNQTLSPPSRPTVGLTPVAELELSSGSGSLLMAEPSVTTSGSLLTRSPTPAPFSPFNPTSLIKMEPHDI
# Method in brief: as §1
# ELK4 = molecular target: T3, ELK4 (Homo sapiens, UniProt P28324-2 1-405); conditions: protein: recombinant; tags: N-terminal GST; dsDNA, one strand shown
# T3 sequence: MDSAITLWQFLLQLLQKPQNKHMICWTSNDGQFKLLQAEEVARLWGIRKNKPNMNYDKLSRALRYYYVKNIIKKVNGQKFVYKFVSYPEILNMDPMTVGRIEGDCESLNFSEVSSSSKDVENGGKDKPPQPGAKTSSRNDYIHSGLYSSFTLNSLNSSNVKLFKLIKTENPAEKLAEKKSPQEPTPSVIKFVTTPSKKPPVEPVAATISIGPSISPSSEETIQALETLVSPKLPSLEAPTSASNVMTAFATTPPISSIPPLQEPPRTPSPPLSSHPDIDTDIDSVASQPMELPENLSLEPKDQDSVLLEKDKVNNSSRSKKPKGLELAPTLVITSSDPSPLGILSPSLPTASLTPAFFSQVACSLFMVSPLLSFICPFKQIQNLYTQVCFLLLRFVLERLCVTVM
# Method in brief: as §1
# ETV2 = molecular target: T4, ETV2 (Homo sapiens, UniProt O00321 1-342); conditions: protein: recombinant; tags: N-terminal GST; dsDNA, one strand shown
# T4 sequence: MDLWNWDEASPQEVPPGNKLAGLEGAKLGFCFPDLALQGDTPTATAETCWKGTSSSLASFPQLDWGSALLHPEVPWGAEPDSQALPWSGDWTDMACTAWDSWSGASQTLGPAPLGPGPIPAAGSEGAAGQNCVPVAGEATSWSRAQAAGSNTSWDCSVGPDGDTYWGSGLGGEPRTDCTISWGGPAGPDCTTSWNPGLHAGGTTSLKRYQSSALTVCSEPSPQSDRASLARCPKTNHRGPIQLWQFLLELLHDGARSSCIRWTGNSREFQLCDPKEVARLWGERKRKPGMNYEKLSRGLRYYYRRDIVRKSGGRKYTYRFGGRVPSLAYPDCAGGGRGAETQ
# Method in brief: as §1
# ELF3 = molecular target: T5, ELF3 (Homo sapiens, UniProt P78545 1-371); conditions: protein: recombinant; tags: N-terminal GST; dsDNA, one strand shown
# T5 sequence: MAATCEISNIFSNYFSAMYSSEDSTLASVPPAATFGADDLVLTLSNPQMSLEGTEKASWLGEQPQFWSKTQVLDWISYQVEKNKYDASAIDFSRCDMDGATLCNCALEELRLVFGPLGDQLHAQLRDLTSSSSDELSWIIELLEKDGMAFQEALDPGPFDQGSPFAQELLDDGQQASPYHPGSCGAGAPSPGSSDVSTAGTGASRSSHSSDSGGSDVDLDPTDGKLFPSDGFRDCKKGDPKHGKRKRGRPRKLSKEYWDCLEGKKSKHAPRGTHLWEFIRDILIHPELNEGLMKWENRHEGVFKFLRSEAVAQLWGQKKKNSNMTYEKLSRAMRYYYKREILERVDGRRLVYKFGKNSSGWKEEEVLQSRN
# Method in brief: as §1
# CRX = CRX (Homo sapiens, UniProt O43186 1-299); conditions: protein: recombinant; tags: N-terminal GST; dsDNA, one strand shown
# Chain of CRX (O43186 whole entry): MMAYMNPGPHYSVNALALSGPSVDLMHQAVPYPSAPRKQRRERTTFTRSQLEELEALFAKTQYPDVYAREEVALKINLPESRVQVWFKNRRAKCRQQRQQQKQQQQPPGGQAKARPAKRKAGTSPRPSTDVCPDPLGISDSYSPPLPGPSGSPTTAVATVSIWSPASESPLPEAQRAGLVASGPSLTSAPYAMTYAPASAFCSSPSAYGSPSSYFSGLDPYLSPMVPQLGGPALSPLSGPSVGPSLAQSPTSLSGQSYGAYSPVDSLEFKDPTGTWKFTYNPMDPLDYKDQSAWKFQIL
# Method in brief: as §1
# ETV1 = ETV1 (Homo sapiens, UniProt P50549 1-477); conditions: protein: recombinant; tags: N-terminal GST; dsDNA, one strand shown
# Chain of ETV1 (P50549 whole entry): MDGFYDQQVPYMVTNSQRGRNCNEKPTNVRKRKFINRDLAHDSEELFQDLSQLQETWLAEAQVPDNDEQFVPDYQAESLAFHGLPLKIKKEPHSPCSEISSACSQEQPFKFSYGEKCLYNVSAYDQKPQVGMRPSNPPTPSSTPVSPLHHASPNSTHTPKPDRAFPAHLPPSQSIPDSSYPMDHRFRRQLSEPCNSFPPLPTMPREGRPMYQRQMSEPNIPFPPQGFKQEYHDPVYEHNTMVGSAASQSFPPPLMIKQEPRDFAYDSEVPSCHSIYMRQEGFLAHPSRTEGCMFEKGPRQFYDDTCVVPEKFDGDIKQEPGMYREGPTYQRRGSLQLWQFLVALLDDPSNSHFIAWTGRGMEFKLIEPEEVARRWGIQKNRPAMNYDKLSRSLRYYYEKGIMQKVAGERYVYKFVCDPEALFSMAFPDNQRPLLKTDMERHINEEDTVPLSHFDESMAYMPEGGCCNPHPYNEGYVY
# Method in brief: as §1
# ERF = molecular target: T6, ERF (Homo sapiens, UniProt P50548 1-548); conditions: protein: recombinant; tags: N-terminal GST; dsDNA, one strand shown
# T6 sequence: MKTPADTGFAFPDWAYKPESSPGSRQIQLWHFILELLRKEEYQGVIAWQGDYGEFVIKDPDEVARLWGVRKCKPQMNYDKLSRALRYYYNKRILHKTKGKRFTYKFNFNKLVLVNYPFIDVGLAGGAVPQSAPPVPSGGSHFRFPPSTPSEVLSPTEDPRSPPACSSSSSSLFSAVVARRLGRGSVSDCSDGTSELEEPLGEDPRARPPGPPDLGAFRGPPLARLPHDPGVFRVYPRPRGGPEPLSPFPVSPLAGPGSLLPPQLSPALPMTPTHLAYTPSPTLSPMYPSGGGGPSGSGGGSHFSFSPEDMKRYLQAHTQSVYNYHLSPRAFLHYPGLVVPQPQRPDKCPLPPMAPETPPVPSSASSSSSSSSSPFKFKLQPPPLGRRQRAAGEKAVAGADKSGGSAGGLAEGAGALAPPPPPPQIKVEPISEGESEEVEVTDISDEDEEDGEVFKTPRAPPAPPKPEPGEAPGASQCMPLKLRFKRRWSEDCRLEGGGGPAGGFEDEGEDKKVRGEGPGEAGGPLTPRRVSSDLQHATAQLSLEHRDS
# Method in brief: as §1
# ETV3L = molecular target: T7, ETV3L (Homo sapiens, UniProt Q6ZN32 1-361); conditions: protein: recombinant; tags: N-terminal GST; dsDNA, one strand shown
# T7 sequence: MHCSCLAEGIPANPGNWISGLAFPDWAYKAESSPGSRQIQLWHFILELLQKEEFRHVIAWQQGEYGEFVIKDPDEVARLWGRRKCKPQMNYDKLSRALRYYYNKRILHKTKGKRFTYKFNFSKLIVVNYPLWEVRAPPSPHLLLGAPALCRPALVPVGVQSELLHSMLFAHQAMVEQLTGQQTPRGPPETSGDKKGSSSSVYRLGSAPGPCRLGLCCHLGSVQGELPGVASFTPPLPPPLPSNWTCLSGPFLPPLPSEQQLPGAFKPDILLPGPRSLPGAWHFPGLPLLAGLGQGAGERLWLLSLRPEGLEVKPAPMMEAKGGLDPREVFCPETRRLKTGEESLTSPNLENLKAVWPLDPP
# Method in brief: as §1
# ETS2 = molecular target: T8, ETS2 (Homo sapiens, UniProt P15036 1-469); conditions: protein: recombinant; tags: N-terminal GST; dsDNA, one strand shown
# T8 sequence: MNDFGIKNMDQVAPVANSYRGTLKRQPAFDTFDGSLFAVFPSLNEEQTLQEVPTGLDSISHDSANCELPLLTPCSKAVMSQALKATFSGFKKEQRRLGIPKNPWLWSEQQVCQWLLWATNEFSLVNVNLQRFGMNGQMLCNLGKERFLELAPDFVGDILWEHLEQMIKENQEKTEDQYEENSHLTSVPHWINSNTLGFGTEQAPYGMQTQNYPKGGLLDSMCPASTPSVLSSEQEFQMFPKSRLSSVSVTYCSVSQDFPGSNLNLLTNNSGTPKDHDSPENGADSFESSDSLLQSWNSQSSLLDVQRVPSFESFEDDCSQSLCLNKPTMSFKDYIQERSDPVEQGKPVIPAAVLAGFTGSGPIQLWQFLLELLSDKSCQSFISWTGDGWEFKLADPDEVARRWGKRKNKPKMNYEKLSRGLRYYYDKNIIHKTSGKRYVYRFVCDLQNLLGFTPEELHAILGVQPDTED
# Method in brief: as §1
# SPDEF = molecular target: T9, SPDEF (Homo sapiens, UniProt O95238 1-335); conditions: protein: recombinant; tags: N-terminal GST; dsDNA, one strand shown
# T9 sequence: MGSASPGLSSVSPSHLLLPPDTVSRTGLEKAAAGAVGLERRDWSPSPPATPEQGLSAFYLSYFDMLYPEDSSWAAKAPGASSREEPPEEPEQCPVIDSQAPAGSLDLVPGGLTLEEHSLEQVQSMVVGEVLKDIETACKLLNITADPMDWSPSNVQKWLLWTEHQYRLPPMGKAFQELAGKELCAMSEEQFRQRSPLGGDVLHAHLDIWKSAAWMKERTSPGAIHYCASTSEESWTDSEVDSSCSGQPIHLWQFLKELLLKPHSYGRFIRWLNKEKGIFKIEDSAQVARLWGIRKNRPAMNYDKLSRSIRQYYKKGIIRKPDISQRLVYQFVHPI
# Method in brief: as §1
# ETV7 = molecular target: T10, ETV7 (Homo sapiens, UniProt Q9Y603 1-341); conditions: protein: recombinant; tags: N-terminal GST; dsDNA, one strand shown
# T10 sequence: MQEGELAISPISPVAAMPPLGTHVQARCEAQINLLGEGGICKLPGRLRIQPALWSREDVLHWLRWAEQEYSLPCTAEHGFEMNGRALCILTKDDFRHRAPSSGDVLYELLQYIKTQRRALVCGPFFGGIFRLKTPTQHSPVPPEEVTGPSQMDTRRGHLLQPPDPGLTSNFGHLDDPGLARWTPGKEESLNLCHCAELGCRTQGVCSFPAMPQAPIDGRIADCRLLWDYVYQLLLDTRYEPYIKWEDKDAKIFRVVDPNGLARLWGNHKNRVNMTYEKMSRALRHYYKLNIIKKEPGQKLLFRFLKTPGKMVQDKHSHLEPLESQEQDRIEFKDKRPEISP
# Method in brief: as §1
# ELF5 = molecular target: T11, ELF5 (Homo sapiens, UniProt Q9UKW6-2 1-255); conditions: protein: recombinant; tags: N-terminal GST; dsDNA, one strand shown
# T11 sequence: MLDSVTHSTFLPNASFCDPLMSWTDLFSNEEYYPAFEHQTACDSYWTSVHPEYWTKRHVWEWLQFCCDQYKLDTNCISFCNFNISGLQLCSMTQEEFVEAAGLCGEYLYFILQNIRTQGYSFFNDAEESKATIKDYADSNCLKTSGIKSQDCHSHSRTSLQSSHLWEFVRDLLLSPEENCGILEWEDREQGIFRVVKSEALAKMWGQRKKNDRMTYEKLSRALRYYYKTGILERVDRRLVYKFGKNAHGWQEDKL
# Method in brief: as §1
# ETV3 = molecular target: T12, ETV3 (Homo sapiens, UniProt P41162-2 1-143); conditions: protein: recombinant; tags: N-terminal GST; dsDNA, one strand shown
# T12 sequence: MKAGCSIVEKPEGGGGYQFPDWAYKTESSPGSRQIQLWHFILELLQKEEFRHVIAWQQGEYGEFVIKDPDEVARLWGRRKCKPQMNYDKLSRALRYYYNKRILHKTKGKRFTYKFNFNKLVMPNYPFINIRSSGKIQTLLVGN
# Method in brief: as §1
# ETV6 = ETV6 (Homo sapiens, UniProt P41212 1-452); conditions: protein: recombinant; tags: N-terminal GST; dsDNA, one strand shown
# Chain of ETV6 (P41212 whole entry): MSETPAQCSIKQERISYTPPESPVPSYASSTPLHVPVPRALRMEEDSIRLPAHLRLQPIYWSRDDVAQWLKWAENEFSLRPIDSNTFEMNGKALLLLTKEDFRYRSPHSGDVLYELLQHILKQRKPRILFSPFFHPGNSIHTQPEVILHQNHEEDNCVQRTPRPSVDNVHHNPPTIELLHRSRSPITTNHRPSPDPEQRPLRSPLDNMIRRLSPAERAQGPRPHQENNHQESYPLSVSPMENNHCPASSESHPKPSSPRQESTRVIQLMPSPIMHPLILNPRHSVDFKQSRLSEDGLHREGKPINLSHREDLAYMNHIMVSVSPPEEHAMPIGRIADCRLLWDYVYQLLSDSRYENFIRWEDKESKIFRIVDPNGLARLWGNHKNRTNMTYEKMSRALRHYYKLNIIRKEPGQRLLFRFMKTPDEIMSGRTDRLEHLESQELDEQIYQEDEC
# Method in brief: as §1
sequence,measurement,setting,value
TACTTG,binding signal,FEV,"1.22 fold enrichment (6-mer frequency, TF over GST control)"
same,binding signal,ETV5,"1.26 fold enrichment (6-mer frequency, TF over GST control)"
same,binding signal,HSF1,"1.26 fold enrichment (6-mer frequency, TF over GST control)"
same,binding signal,SPIC,"1.35 fold enrichment (6-mer frequency, TF over GST control)"
same,binding signal,ELF4,"1.39 fold enrichment (6-mer frequency, TF over GST control)"
same,binding signal,ELK4,"1.38 fold enrichment (6-mer frequency, TF over GST control)"
same,binding signal,ETV2,"1.46 fold enrichment (6-mer frequency, TF over GST control)"
same,binding signal,ELF3,"1.54 fold enrichment (6-mer frequency, TF over GST control)"
same,binding signal,CRX,"1.5 fold enrichment (6-mer frequency, TF over GST control)"
same,binding signal,ETV1,"1.54 fold enrichment (6-mer frequency, TF over GST control)"
same,binding signal,ERF,"1.39 fold enrichment (6-mer frequency, TF over GST control)"
same,binding signal,ETV3L,"1.45 fold enrichment (6-mer frequency, TF over GST control)"
same,binding signal,ETS2,"1.24 fold enrichment (6-mer frequency, TF over GST control)"
same,binding signal,SPDEF,"1.21 fold enrichment (6-mer frequency, TF over GST control)"
same,binding signal,ETV7,"1.34 fold enrichment (6-mer frequency, TF over GST control)"
same,binding signal,ELF5,"1.35 fold enrichment (6-mer frequency, TF over GST control)"
same,binding signal,ETV3,"1.34 fold enrichment (6-mer frequency, TF over GST control)"
same,binding signal,ETV6,"1.24 fold enrichment (6-mer frequency, TF over GST control)"
